Reference: PubChem BioAssay AID624330 (Southern Research Specialized Biocontainment Screening …, 2012)
In all, about 340,000 compounds went through this assay and about 2,100 (0.62%) were called active.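 Rule for the calls: active = first-screen hits whose inhibition reached a set limit at any dose in the follow-up dose series; inconclusive = inhibition above the set first-screen limit but never retested; inactive = the rest.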 Only a sample is shown. Results with a measured potency or affinity are listed apart.

Molecular target: Rac GTPase-activating protein 1 (Homo sapiens) (UniProt Q9H0H5)
Test: blockers of MgcRacGAP-driven Rac1 GTP hydrolysis – biochemical, ADP Hunter fluorescence, primary and confirmatory, confirmation (AID 624330);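 note: fluorescence reports GDP produced by GAP-driven GTP hydrolysis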
Conditions: MgcRacGAP-stimulated Rac1 GTP hydrolysis, at 30 µM, stronger effect = higher value, GST-tagged Rac1 F28L mutant substrate

Rac GTPase-activating protein 1 (Homo sapiens), sequence (Q9H0H5 whole entry, looked up): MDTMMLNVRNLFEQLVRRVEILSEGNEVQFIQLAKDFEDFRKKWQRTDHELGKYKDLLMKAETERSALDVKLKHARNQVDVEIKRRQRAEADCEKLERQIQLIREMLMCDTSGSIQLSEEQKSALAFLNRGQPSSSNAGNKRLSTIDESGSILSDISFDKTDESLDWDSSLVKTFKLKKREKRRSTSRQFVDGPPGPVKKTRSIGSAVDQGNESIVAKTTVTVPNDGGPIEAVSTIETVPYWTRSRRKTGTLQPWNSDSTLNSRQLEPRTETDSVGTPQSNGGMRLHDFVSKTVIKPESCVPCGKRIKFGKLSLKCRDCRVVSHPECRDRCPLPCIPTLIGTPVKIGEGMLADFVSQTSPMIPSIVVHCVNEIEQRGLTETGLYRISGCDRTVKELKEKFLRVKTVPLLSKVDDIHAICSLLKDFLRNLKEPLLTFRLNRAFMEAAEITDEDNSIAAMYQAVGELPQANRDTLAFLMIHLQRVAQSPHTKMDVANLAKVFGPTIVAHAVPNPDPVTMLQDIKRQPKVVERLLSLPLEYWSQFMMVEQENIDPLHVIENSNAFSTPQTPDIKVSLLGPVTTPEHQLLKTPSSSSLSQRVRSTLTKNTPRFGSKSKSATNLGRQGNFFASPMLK

inhibition, inactive:
COc1ccc(N=Cc2cc(Cl)ccc2O)cc1Cl 15.8%, Oc1ccc(Cl)cc1C=Nc1ccc(Br)cc1 7.16%, c1ccc(C2=Nn3c(nnc3-c3ccco3)SC2)cc1 18%, Fc1ccc(C2=Nn3c(nnc3-c3ccco3)SC2)cc1 1.81%, CN(CC(=O)NCc1ccncc1)S(=O)(=O)c1cc(Cl)ccc1Cl 1.23%, COc1ccc(NC(=O)c2c[nH]c(=O)n(-c3ccc(C)c(C)c3)c2=O)cc1OC -10.4%, CC1=NN(c2ccccc2)C(=O)C1c1ccccc1 (centres undefined) 26.3%, CC1=NN(c2ccccc2)C(=O)C1(C)C 12.1%, COc1ccc(CNC(=O)CSc2nnc3c(n2)[nH]c2ccccc23)cc1 3.19%, CSc1ncnc2c1ncn2CCCNCCCc1ccccc1 17.5%, COc1ncnc2c1ncn2CCCNCc1ccccc1 20.3%, CSc1ncnc2c1ncn2CCCNCc1ccccc1 17.1%, Cc1ccc(NCCCn2cnc3c(OCc4ccccc4)ncnc32)cc1C 26.1%, CCOCCCNC(=O)c1cc(Cl)c(NC(=O)C2=C(C)OCCS2)cc1OC 9.37%, OCC[C@H]1C[C@@H](O)[C@H](O)[C@]2(CCc3ccccc3CO2)O1 -0.41%, CN1CCN(c2cc(N3CCN(C(=O)c4ccco4)CC3)c3c4c(onc24)-c2ccccc2C3=O)CC1 14.2%, CCN1CCN(c2cc(N3CCN(C(=O)c4ccco4)CC3)c3c4c(onc24)-c2ccccc2C3=O)CC1 25.5%, Cc1nc(NC(=O)CCCC(=O)Nc2nc(C)c(C)s2)sc1C 3.32%, CCc1cc(=O)oc2c(C)c(OC(C)C(=O)NCC3CCC(C(=O)O)CC3)ccc12 (centres undefined) 0.46%, CCN(C(=O)Cn1cc(C(=O)C(=O)N2CCOCC2)c2ccccc21)c1ccccc1 7.38%, C=C(CC)C(=O)c1ccc(OCC(=O)O)c(Cl)c1Cl 4.69%, O=C(O)COc1ccc2nsnc2c1Cl 6.84%, CN1CCN(C(=O)CN(CCc2ccccc2)S(C)(=O)=O)CC1 1%, CS(=O)(=O)Nc1cccc(C2=NN(C(=O)c3cccc([N+](=O)[O-])c3)C(c3cccs3)C2)c1 (centres undefined) 7.25%, CC1(C)CC(CC(=O)Nc2ccccn2)C(=O)O1 (centres undefined) 3.54%, Cc1ccc(Oc2ncccc2/C=N/O)cc1 5.93%, Cc1cc(Cl)ccc1OC(C)C(=O)OCC(=O)Nc1ccc2[nH]c(=O)[nH]c2c1 (centres undefined) 1.09%, CN(C)/C=C1\NC(=S)N(c2ccc(Cl)cc2)C1=O 17.9%, CCN1C(=O)/C(=C\N(C)C)NC1=S 12%, COc1ccc(N2C(=O)/C(=C/c3cccs3)NC2=S)cc1 9.24%, COc1ccc(N2C(=O)/C(=C/c3cccnc3)NC2=S)cc1 3.24%, Cc1cccc(C)c1NC(=O)C1CCN(S(C)(=O)=O)CC1 -16.2%, O=C(O)c1cc(O)c2c(c1)C(=O)c1cccc(O)c1C2=O 28.8%, O=C1C=C(O)c2cccc(O)c2C1=O 0.71%, CNC(=O)c1sc(=S)n(-c2ccc(OC)cc2)c1N 3.75%, Cc1cccc(-c2ncc(S(=O)(=O)C(C)(C)C)c(N)n2)c1 -7.62%, CC(=O)Nc1ccc(N(C(=O)CNC(=O)c2ccco2)C(C(=O)NCc2ccco2)c2ccccc2F)cc1 (centres undefined) 4.97%, Cc1cccc(C(=O)NC(C)c2ccc(-n3ccnc3)cc2)c1C (centres undefined) 5%, COc1ccc([N+](=O)[O-])cc1NC(=O)C(C)NNC(=O)c1cccc([N+](=O)[O-])c1 (centres undefined) 4.39%, CN(C)C=Nc1ccc2nn(-c3ccccc3)nc2c1 6.6%, CN(C)C=Nc1ccc(Cl)c(Cl)c1 2.39%, Cc1c(C(c2cc(O)ccc2O)c2c(C)n(C)n(-c3ccccc3)c2=O)c(=O)n(-c2ccccc2)n1C -9.5%, CCCN(C(=O)c1cccs1)c1c(N)n(Cc2ccccc2)c(=O)[nH]c1=O 4.88%, CSc1ncccc1C(=O)Nc1cc(C)ccn1 11.2%, COc1ccc(CC(=O)NCC2CCCN(Cc3ccc(F)c(OC)c3)C2)cc1 (centres undefined) -1.16%, CC1=C(C(=O)N2CCOCC2)CC(CC(=O)NC2CCCC2)C(=O)N1Cc1ccc(F)cc1 (centres undefined) 14.4%, COc1ccc(NC(=O)NNC(=O)COc2ccc3cc(Br)ccc3c2)cc1 9.2%, COc1cccc(NC(=O)NNC(=O)COc2ccc3ccccc3c2)c1 2.17%, COc1ccc2cc(OCC(=O)NNC(=O)Nc3ccc(OC)c(OC)c3)ccc2c1 17.7%, COc1ccc(NC(=O)NNC(=O)COc2ccc3ccccc3c2)cc1 5.22%, COc1ccc(C(=O)N2CCNC(=O)C2CC(=O)Nc2cccc(Cl)c2Cl)cc1 (centres undefined) -0.3%, O=Cc1cn(-c2ccccc2)nc1-c1cccc([N+](=O)[O-])c1 6.3%, COc1ccc(C2NN=C(c3ccc(C)cc3)S2)cc1OC (centres undefined) -0.47%, COc1ccc(C2NN=C(c3ccc(C)cc3)S2)cc1 (centres undefined) 7.81%, COc1ccc(NC(=O)CC2C(=O)NCCN2C(=O)c2ccccc2)cc1 (centres undefined) 6.95%, Nc1nc(-c2ccccc2)cn1/N=C/c1ccccc1 3.51%, CC(=O)N(C(C)=O)c1nc(-c2ccccc2)cn1/N=C/c1ccccc1 7.71%, Cc1ccc(S(=O)(=O)CCC(=O)Nc2nc(-c3cccnc3)cs2)cc1 -10.2%, CCCc1nn2c(=O)cc(CSCC(=O)Nc3ccc(OC)cc3)nc2s1 1.76%, Cc1nnc(N2C(=O)C(O)=C(C(=O)c3ccco3)C2c2cccc3ccccc23)s1 (centres undefined) 7.61%, CC(C)(O[C@@H]1O[C@H](CO)[C@@H](O)[C@H](O)[C@H]1O)[C@H]1Cc2cc3ccc(=O)oc3cc2O1 3.49%, O=C(CNC(=O)c1ccccc1Br)N/N=C/c1cccnc1 7.98%, CC(=O)Nc1ccc(/C=N\NC(=O)CNS(=O)(=O)c2ccc([N+](=O)[O-])cc2)cc1 9.49%, O=C(CNS(=O)(=O)c1ccc([N+](=O)[O-])cc1)N/N=C\c1ccc(O)cc1 20.8%, O=C(N/N=C/c1ccc(OCc2ccccc2)cc1)c1cc[n+](Cc2ccccc2)cc1 13.8%, O=C(N/N=C/c1ccc(Br)cc1)c1cc[n+](Cc2ccccc2)cc1 4.25%, O=C(CNS(=O)(=O)c1ccccc1)N/N=C\c1ccc(Cl)cc1 7.25%, O=C(CNC(=O)c1ccccc1Br)N/N=C/c1ccccc1O 5.07%, CC(=O)Nc1ccc(/C=N/NC(=O)CNS(=O)(=O)c2ccccc2)cc1 9.41%, COc1cc(C2N(c3cc(C)on3)C(=O)C3CCCN32)cc(OC)c1OC (centres undefined) 4.47%, CCOC(=O)C(=O)/C(=C\N(C)C)c1onc(-c2c(F)cccc2Cl)c1C(=O)OC 4.69%, CSc1nc(C)cc(OCC#N)n1 5.78%, Cc1cccc(NC(=S)N2CCN(S(=O)(=O)c3ccc(F)cc3)CC2)c1 8.03%, CCCCCCN1C[C@@H](n2cc(COC(=O)c3ccccc3)nn2)[C@H](O)C[C@@H]1c1ccc(Cl)cc1 8.49%, Nc1ccc(-c2cn3cccnc3n2)cc1 -4.77%, COc1cccc(N2CCN(C(=O)CCc3nnc4ccc(N5CCCC5)nn34)CC2)c1 18%, O=C(COc1ccc(Cl)cc1)Nc1cc(S(=O)(=O)N2CCCCC2)ccc1N1CCCCC1 -10.3%, C=CCNC(=O)c1snnc1-c1ccccc1 5.75%, O=C(C[n+]1ccccc1)N/N=C/c1ccc(Br)cc1 -2.09%, O=C(C[n+]1ccccc1)N/N=C/c1ccc(C(=O)O)cc1 2.14%, O=C(Cn1cnc([N+](=O)[O-])n1)N/N=C/c1cc(Cl)ccc1O 11.2%, O=C(Cn1cnc([N+](=O)[O-])n1)N/N=C/c1ccccc1O 4.85%, COc1ccc(/C=N/NC(=O)Cc2cccs2)cc1 3.05%, CCN(CC)c1ccc(/C=N/NC(=O)Cc2cccs2)cc1 18.5%, CCOc1ccc(NC(=O)COc2cccc3cccnc23)cc1S(=O)(=O)N1CCCC1 5.24%, CC(C)c1[nH]nc2c1C(c1cccs1)C(C#N)=C(N)O2 (centres undefined) 8.28%, CC(C)(C)S(=O)(=O)c1cnc2c(S(=O)(=O)c3ccccc3)cnn2c1N -3.04%, N#CCC(=O)Nc1ccc(C(=O)OCC(=O)N=c2sccn2Cc2ccccc2Cl)cc1 5.66%, CCOC(=O)c1c[nH]c(=O)c(Br)c1O 4.86%, COc1ccc(NS(=O)(=O)c2cc(NC(=O)c3ccco3)ccc2N2CCCC2)cc1 -4.14%, O=C(COC(=O)COc1ccccc1)Nc1ncc([N+](=O)[O-])s1 11.1%, COc1ccc(C(=O)OCC(=O)Nc2ncc([N+](=O)[O-])s2)cc1OC 21.6%, C/C(=N\OC(=O)Nc1ccc(Cl)cc1)c1ccc(F)c(F)c1 6.77%, CCOC(=O)N1CCN(C(=O)Cc2cccs2)CC1 9.5%
